# Data taken from PubChem BioAssay (Tox21).
# Where “and” joins values, the source holds several entries; their conditions need not be identical. Identical values can stand only once. Records with an inconclusive call do not appear. A call without a number means that no potency is given here. Calls of active or inactive are those of the source. Unless noted, calls follow the shape of the dose curve; as a rule, active = well fitted curve in the direction sought with a large enough effect in the repeat runs; inconclusive = weak or mixed curves; inactive = no such curve, though single readings can be large; an effect the other way counts as inactive or inconclusive.
# Experiments:
# [1] = target: Estrogen receptor beta (Homo sapiens) (UniProt Q92731); test: qHTS assay to identify small molecule agonists of the estrogen receptor beta (ER-beta) signaling pathway (AID 1259377; active = well fitted activation curve with a large enough effect in the signal ratio in the repeat runs, not every such curve was filed as active; the % refers to the signal ratio)
# Sequence of Estrogen receptor beta (Homo sapiens) (Q92731 whole entry, looked up): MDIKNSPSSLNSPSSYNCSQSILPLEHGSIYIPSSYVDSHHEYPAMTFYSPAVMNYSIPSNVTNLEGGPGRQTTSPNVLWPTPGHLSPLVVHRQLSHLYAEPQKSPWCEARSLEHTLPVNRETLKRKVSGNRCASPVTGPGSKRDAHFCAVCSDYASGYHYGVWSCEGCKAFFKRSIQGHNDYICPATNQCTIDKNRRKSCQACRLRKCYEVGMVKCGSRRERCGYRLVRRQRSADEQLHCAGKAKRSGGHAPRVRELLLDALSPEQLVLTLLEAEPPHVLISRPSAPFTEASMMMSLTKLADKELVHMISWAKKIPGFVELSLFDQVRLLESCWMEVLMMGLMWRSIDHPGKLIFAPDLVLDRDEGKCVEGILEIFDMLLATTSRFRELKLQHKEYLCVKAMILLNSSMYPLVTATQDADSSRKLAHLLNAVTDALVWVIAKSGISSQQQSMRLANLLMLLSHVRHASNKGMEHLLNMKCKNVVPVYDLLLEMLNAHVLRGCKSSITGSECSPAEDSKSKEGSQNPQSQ
# In short: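 Screening used GripTite ER-beta-UAS-bla cells held in 2% charcoal-stripped FBS medium. After overnight (16 hr) compound incubation at 37C, beta-lactamase activity was detected with a FRET substrate by fluorescence.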
# [2] = qHTS assay to identify small molecule agonists of the androgen receptor (AR) signaling pathway in the presence of an antagonist - cell viability counter screen (AID 1259379); also: nearly all actives have a fitted effect of over 25% in size; also: potency is read from the fitted curve at half-maximal effect
# In short: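 MDA-kb2 viability measured by CellTiter-Fluor fluorescence in the same wells as the luciferase signal; nilutamide 3.0uM final; 15-point compound titration; 16 hr at 37C.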
# [3] = qHTS assay to identify small molecule antagonists of the estrogen receptor beta (ER-beta) signaling pathway - cell viability counter screen (AID 1259382); also: nearly all actives have a fitted effect of over 55% in size; also: potency is read from the fitted curve at half-maximal effect
# In short: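 Readout: luminescence, CellTiter-Glo, same wells as bla assay. System: ER-beta-UAS-bla GripTite HEK293T, 2% charcoal-stripped FBS. Exposure: compounds plus 1nM 17-beta-estradiol, 16 hr, 37C.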
# [4] = target: Estrogen receptor (Homo sapiens) (UniProt P03372); test: qHTS assay to identify small molecule agonists of the estrogen receptor alpha (ER-alpha) signaling pathway in the presence of an antagonist (AID 1259383; calls by dose curve; also: nearly all actives have a fitted effect of over 15% in size; also: potency is read from the fitted curve at half-maximal effect; as to activation: top concentration of the series differs between compounds)
# Sequence of Estrogen receptor (Homo sapiens) (P03372 whole entry, looked up): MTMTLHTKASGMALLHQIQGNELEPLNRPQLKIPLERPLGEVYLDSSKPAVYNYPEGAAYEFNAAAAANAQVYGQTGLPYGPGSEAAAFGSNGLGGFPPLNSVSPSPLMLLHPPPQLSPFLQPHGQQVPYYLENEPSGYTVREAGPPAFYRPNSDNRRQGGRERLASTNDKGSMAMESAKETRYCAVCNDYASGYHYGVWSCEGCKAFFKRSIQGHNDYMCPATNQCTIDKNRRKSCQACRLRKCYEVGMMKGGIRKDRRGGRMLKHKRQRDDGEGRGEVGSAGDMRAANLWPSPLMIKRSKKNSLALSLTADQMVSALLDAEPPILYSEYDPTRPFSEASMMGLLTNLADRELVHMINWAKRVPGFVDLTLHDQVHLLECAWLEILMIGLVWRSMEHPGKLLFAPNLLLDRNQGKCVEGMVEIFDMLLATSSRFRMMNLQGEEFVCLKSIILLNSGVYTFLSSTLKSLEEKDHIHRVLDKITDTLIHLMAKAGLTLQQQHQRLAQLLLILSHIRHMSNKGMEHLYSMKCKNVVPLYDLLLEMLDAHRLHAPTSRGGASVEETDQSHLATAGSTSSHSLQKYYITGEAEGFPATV
# In short: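 Quantitative HTS confirmation: compounds titrated at 15 concentrations onto estrogen-deprived VM7Luc4E2 cells carrying a four-ERE luciferase construct, with ICI-182,780 present at 10.0nM final. Signal is luminescence after 22hr exposure.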
# [5] = qHTS assay to identify small molecule agonists or antagonists of the thyroid stimulating hormone receptor (TSHR) signaling pathway - wild type cell line counter screen (AID 1259384; calls by dose curve)
# In short: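 Wild-type Hek293 cells, 800/well, 18 h at 37C, then compound with Ro20-1724 for 30 min RT. cAMP by HTRF (cAMP-d2/anti-cAMP cryptate), 1 h RT, fluorescence read. 15 concentrations, triplicates.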
# [6] = target: Thyrotropin receptor (Homo sapiens) (UniProt P16473); test: qHTS assay to identify small molecule antagonists of the thyroid stimulating hormone receptor (TSHR) signaling pathway (AID 1259385; calls by dose curve; also: nearly all actives have a fitted effect of over 20% in size)
# Sequence of Thyrotropin receptor (Homo sapiens) (P16473 whole entry, looked up): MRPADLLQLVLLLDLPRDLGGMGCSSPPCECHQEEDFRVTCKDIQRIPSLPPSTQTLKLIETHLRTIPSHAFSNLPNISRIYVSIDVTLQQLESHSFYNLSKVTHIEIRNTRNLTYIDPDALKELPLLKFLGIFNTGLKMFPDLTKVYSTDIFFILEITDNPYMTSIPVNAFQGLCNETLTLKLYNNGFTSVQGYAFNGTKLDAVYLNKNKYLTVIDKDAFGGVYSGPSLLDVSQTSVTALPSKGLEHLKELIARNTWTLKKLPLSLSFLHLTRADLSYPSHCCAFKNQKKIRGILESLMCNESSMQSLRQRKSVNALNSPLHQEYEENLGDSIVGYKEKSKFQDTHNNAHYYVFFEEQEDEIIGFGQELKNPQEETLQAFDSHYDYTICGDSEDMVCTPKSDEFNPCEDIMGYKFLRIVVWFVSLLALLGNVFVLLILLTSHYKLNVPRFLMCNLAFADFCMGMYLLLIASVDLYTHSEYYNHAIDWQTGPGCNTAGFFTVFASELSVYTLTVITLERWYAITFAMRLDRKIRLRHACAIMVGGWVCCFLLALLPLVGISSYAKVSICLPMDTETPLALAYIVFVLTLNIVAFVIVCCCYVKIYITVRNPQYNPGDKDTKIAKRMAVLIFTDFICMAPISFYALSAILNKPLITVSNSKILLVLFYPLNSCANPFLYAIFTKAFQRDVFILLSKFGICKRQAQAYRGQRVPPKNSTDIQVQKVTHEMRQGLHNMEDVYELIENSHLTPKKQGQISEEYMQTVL
# In short: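 TSHR-HEK293 cells (800/well) plated 18 h, then compounds with Ro20-1724 and TSH at 1.5 ng/mL final, 30 min at room temperature. cAMP quantified by HTRF (cAMP-d2/anti-cAMP-cryptate, 1 h); 15 concentrations in triplicate.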
# [7] = qHTS assay to identify small molecule agonists of the estrogen receptor alpha (ER-alpha) signaling pathway in the presence of an antagonist - cell viability counter screen (AID 1259386);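 also: cells exposed to compounds for 22 h at 37 °C before the viability read; nearly all actives have a fitted effect of over 30% in size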; also: potency is read from the fitted curve at half-maximal effect
# In short: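 The test measures whether compounds kill ER-alpha reporter cells (VM7Luc4E2) under antagonist co-treatment (ICI-182,780, 10.0nM). Fluorescence from CellTiter-Fluor is read after a 22hr exposure.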
# [8] = target: Progesterone receptor (Homo sapiens) (UniProt P06401); test: qHTS assay to identify small molecule agonists of the progesterone receptor (PR) signaling pathway (AID 1346784; calls by dose curve; also: nearly all actives have a fitted effect of over 30% in size)
# Sequence of Progesterone receptor (Homo sapiens) (P06401 whole entry, looked up): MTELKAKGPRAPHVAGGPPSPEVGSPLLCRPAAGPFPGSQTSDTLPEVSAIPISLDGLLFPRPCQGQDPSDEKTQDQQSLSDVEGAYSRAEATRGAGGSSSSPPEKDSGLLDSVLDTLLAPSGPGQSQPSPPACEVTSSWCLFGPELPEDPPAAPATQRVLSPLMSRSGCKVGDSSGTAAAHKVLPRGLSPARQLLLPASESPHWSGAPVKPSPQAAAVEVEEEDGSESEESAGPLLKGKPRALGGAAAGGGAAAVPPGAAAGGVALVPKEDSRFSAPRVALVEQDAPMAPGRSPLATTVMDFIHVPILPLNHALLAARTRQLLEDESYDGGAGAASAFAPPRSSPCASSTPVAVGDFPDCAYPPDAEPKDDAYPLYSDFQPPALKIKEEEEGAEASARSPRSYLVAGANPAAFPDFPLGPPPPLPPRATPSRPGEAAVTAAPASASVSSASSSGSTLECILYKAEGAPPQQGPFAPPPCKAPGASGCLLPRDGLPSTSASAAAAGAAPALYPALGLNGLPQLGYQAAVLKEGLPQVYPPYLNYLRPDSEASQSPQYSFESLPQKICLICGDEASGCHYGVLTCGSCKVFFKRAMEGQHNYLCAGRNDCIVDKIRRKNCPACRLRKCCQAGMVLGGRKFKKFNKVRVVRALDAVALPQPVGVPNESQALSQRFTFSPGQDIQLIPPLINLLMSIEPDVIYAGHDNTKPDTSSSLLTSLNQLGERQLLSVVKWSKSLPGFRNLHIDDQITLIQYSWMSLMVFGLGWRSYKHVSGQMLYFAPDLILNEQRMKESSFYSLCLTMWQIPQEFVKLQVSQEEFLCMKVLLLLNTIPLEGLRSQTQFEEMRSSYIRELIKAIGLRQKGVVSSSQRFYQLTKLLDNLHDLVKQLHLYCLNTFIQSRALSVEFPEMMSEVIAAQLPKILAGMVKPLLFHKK
# In short: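 Seed PR-UAS-bla HEK 293T cells (2% charcoal-stripped FBS), incubate 6 hr at 37C; add compounds in DMSO, 16 hr at 37C; add LiveBLAzer B/G substrate, 2 hr RT; read fluorescence intensity.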
# [9] = qHTS assay to identify small molecule antagonists of the TGF-beta/Smad signaling pathway - cell viability counter screen (AID 1346824); also: nearly all actives have a fitted effect of over 50% in size
# In short: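 SBE-bla HEK 293T cells, incubated overnight, then compound plus 0.25 ng/mL TGF-beta1 (stock added) for 5 hr at 37 C. Viability was read in the same wells by CellTiter-Glo luminescence after 30 min at room temperature.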
# [10] = qHTS assay to identify small molecule agonists of the TGF-beta/Smad signaling pathway - cell viability counter screen (AID 1346829); also: top concentration of the series differs between compounds; nearly all actives have a fitted effect of over 45% in size
# In short: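 HEK 293T SBE-bla line, 5 hr compound exposure at 37 C, multiplexed CellTiter-Glo viability read by luminescence.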
# [11] = qHTS assay to identify small molecule agonists of the TGF-beta/Smad signaling pathway (AID 1346859; active = well fitted activation curve with a large enough effect in the signal ratio in the repeat runs, not every such curve was filed as active; the % refers to the signal ratio; also: series mostly up to about 77 µM)
# In short: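 Beta-lactamase reporter activity downstream of Smad binding elements was measured in stably transfected HEK 293T cells; compounds were incubated for 5 hr, substrate for 2 hr at room temperature.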
# [12] = target: Thyrotropin-releasing hormone receptor (Homo sapiens) (UniProt P34981); test: qHTS assay to identify small molecule antagonists of the thyrotropin-releasing hormone receptor (TRHR) signaling pathway (AID 1346877; active = well fitted inhibition curve with a large enough effect in the repeat runs, not every such curve was filed as active; also: series mostly up to about 51 µM)
# Sequence of Thyrotropin-releasing hormone receptor (Homo sapiens) (P34981 whole entry, looked up): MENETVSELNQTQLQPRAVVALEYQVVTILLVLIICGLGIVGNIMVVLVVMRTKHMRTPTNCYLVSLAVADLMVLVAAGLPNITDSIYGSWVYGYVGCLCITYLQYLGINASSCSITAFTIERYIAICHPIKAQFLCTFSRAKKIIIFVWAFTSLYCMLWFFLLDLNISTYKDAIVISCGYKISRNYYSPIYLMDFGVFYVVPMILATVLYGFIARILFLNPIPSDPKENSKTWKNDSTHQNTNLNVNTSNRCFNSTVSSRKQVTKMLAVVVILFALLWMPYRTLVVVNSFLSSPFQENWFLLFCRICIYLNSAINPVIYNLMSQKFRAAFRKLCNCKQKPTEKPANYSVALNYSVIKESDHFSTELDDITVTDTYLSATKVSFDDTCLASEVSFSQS
# In short: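 Overnight-plated (18 h, 37 °C) HEK293 cells expressing TRHR were dye-loaded 2 h, treated with compound, then stimulated with TRH at 1 nM final. Fluorescence intensity was captured every second for 3 min.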
# [13] = target: Thyrotropin-releasing hormone receptor (Homo sapiens) (UniProt P34981); test: qHTS assay to identify small molecule agonists of the thyrotropin-releasing hormone receptor (TRHR) signaling pathway (AID 1346891; calls by dose curve;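 also: HEK293 cells expressing TRHR with calcium dye readout; series mostly up to about 58 µM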)
# In short: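 Overnight-plated (18 h, 37 °C, 5% CO2) TRHR-Hek293 cells; 2 h calcium dye at 37 °C; compound in DMSO; 3-min kinetic fluorescence read.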
# [14] = qHTS assay to identify small molecule agonists of the estrogen receptor beta (ER-beta) signaling pathway - cell viability counter screen (AID 1259380); also: nearly all actives have a fitted effect of over 30% in size; also: potency is read from the fitted curve at half-maximal effect
# In short: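 Measured: luminescence from CellTiter-Glo after 30 min at room temperature, added to wells already read for the LiveBLAzer FRET reporter (2 hr substrate); ER-beta-UAS-bla HEK293T cells had 16 hr compound treatment at 37C, 5% CO2.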
# [15] = target: Androgen receptor (Homo sapiens) (UniProt P10275); test: qHTS assay to identify small molecule agonists of the androgen receptor (AR) signaling pathway in the presence of an antagonist (AID 1259381; calls by dose curve; also: nearly all actives have a fitted effect of over 15% in size)
# Sequence of Androgen receptor (Homo sapiens) (P10275 whole entry, looked up): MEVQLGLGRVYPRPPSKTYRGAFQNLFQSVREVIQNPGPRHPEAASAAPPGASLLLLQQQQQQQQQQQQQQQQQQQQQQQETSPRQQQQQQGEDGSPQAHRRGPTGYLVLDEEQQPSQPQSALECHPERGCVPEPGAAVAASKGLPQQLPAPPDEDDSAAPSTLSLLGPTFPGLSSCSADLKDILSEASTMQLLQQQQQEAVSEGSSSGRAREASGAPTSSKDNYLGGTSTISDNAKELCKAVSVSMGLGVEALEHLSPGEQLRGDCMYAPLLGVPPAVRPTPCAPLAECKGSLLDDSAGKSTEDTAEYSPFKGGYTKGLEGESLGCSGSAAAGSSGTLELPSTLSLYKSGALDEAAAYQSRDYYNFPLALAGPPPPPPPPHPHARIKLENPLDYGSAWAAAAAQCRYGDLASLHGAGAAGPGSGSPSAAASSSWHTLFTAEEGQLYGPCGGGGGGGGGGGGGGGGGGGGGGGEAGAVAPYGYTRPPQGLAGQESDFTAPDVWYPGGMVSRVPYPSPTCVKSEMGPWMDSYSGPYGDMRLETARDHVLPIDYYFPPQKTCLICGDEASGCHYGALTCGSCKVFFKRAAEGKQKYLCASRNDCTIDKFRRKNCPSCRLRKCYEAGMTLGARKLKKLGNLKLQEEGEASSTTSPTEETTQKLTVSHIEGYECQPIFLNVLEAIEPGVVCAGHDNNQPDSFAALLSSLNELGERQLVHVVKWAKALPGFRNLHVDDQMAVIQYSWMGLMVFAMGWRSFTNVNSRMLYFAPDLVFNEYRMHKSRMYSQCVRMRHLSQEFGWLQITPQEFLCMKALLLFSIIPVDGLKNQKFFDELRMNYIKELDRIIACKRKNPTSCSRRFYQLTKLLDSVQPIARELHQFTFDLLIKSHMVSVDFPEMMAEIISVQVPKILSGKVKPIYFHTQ
# In short: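 Luminescent ONE-Glo read, 30min at room temperature, follows 16hr compound exposure (15 concentrations) of MDA-kb2 cells at 37C, 0% CO2, with nilutamide added at 3.0uM final.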
# [16] = qHTS assay to identify small molecule agonists of the progesterone receptor (PR) signaling pathway - cell viability counter screen (AID 1346799; calls by dose curve; also: nearly all actives have a fitted effect of over 45% in size)
# In short: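 Using the same plates as the PR reporter screen, HEK293T PR-UAS-bla cells received compounds for 16 hr at 37C and were then lysed with CellTiter-Glo; luminescence was read 30 min later at room temperature.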
# [17] = Human pregnane X receptor (PXR) small molecule agonists, qHTS cell viability counter screen (AID 1346977); also: nearly all actives have a fitted effect of over 50% in size; also: potency is read from the fitted curve at half-maximal effect
# In short: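 After a 5hr pre-incubation, PXR-Luc HepG2 cells received compounds plus positive control in DMSO and were kept 24hr at 37C. Cell viability was quantified by fluorescence from CellTiter-Fluor added for the final hour.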
# [18] = target: Progesterone receptor (Homo sapiens) (UniProt P06401); test: qHTS assay to identify small molecule antagonists of the progesterone receptor (PR) signaling pathway (AID 1346795; active = well fitted inhibition curve with a large enough effect in the signal ratio in the repeat runs, not every such curve was filed as active; the % refers to the signal ratio; also: potency is read from the fitted curve at half-maximal effect)
# In short: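 Screening used a GripTite HEK293T line with PR-responsive UAS-beta-lactamase. Cells were challenged with compound in the presence of 1 nM R5020 final for 16 hr at 37C; B/G FRET substrate, 2 hr room temperature, fluorescence.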
# [19] = qHTS assay to identify small molecule antagonists of the progesterone receptor (PR) signaling pathway - cell viability counter screen (AID 1346798); also: nearly all actives have a fitted effect of over 50% in size; also: potency is read from the fitted curve at half-maximal effect
# In short: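 Measures cytotoxicity in parallel with the PR antagonist reporter read: HEK293T PR-UAS-bla cells get compound and R5020 for 16 hr, and remaining viable cells are quantified by CellTiter-Glo luminescence.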
# [20] = target: Estrogen receptor beta (Homo sapiens) (UniProt Q92731); test: qHTS assay to identify small molecule antagonists of the estrogen receptor beta (ER-beta) signaling pathway (AID 1259378; active = well fitted inhibition curve with a large enough effect in the signal ratio in the repeat runs, not every such curve was filed as active; the % refers to the signal ratio; also: potency is read from the fitted curve at half-maximal effect)
# In short: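 ER-beta-UAS-bla HEK293T cells in 2% charcoal-stripped FBS medium treated with compound plus 1nM final 17-beta-estradiol for 16 hr at 37C. Beta-lactamase reporter read by FRET substrate fluorescence after 2 hours at room temperature.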
Structure (SMILES),Potency [1],Potency [2],Potency [3],Potency [4],outcome [5],Potency [6],Potency [7],Potency [8],Potency [9],Potency [10],outcome [11],Potency [12],Potency [13],Potency [14],Potency [15],Potency [16],Potency [17],Potency [18],Potency [19],Potency [20]
CCCN(CCC)CCc1c[nH]c2ccccc12,inactive,inactive,inactive,inactive,inactive,inactive,inactive,inactive,inactive,inactive,inactive,inactive,inactive,,,,,,,
COP(=S)(OC)Oc1cc(Cl)c(Br)cc1Cl,inactive,inactive,inactive,inactive,inactive,,inactive,inactive,inactive,inactive,inactive,inactive,inactive,inactive,inactive,,,,,
NC(=O)CCl,inactive,inactive,inactive,inactive,inactive,inactive,,,inactive,,inactive,inactive,inactive,,inactive,inactive,inactive,,,
CCC(C)c1cc([N+](=O)[O-])cc([N+](=O)[O-])c1OC(=O)C=C(C)C (stereo not drawn),inactive,54.5 µM (active),inactive,,inactive,inactive,54.5 µM (active),inactive,inactive,inactive,,inactive,inactive,,inactive,,27.3 µM (active),12.2 µM (active),,
O=S(=O)(c1ccc(Cl)cc1)c1ccc(Cl)cc1,inactive,inactive,inactive,inactive,inactive,,inactive,,inactive,,inactive,,,inactive,,,inactive,,,
CCOP(=S)(OCC)SCCS(=O)(=O)CC,inactive,inactive,inactive,inactive,inactive,inactive,inactive,inactive,inactive,inactive,inactive,inactive,inactive,inactive,,inactive,inactive,48.6 µM (active),inactive,
CNC(C)Cc1ccc2c(c1)OCO2 (stereo not drawn),,inactive,inactive,inactive,inactive,inactive,inactive,inactive,inactive,inactive,inactive,inactive,inactive,inactive,inactive,inactive,,,66.9 µM (active),
Oc1ccc(C(=C(Cl)Cl)c2ccc(O)cc2)cc1,,inactive,68.5 µM (active),1.93 µM (active),inactive,inactive,,,inactive,,,,,68.5 µM (active),,,,,,3.43 µM (active)
CC(C)(C)OO,,inactive,inactive,,inactive,inactive,inactive,inactive,inactive,inactive,inactive,inactive,inactive,inactive,inactive,inactive,inactive,inactive,inactive,inactive
Cc1cc(N=Nc2ccccc2C)ccc1N,,30.6 µM (active) and 34.4 µM (active),54.5 µM (active),,inactive,,27.3 µM (active),inactive,inactive,inactive,inactive,inactive,inactive,27.3 µM (active),inactive,,4.47 µM (active) and 6.86 µM (active),,inactive,19.3 µM (active)
CN(CCCC(=O)c1cccnc1)N=O,,inactive,inactive,inactive,inactive,inactive,inactive,inactive,inactive,inactive,inactive,inactive,inactive,inactive,inactive,inactive,inactive,inactive,inactive,
C1CCC2CCCCC2C1 (stereo not drawn),,inactive,inactive,inactive,,,inactive,inactive,inactive,inactive,inactive,inactive,inactive,,,inactive,inactive,,inactive,inactive
Cc1ccc(OP(=O)(Oc2ccccc2)Oc2ccccc2)cc1,,inactive,,inactive,inactive,inactive,inactive,inactive,inactive,inactive,,inactive,inactive,31.1 µM (active),inactive,inactive,inactive,15.6 µM (active),inactive,24.7 µM (active)
